Source: PubChem BioAssay
HIV RNase H inh-1: inhibitors of HIV-1 reverse transcriptase RNase H | P04585 | RT-RNase H RNA/DNA duplex cleavage, fluorescence | inhibition, % at 10 µM | 1.9% of 65,000 active; in the data active = inhibition above about 50%
HIV RNase H inh-2: confirmation of HIV-1 reverse transcriptase RNase H inhibitors; inhibition, % at 10 µM; AID 651; Recombinant RT RNase H, fluorescent RNA/DNA duplex cleavage; 39% of 1,000 active; shares compounds with HIV RNase H inh-1; in the data active = inhibition above about 48%; inconclusive = no clear call, values can overlap the other calls
Numbers without * were called inactive; ? = inconclusive. This is one part of a sample in which hits are shown more often than they occur.

SMILES	HIV RNase H inh-1	others
CCOC(=O)c1c(C)oc2c1c(C=NC1CCS(=O)(=O)C1)c(O)c1ccccc12 (stereo not given)	6.2
COc1ccc(-c2cc(C(=O)Nc3cc(C)n(Cc4ccc(Cl)cc4)n3)no2)cc1OC	-14.8
Cc1cccc(-c2c3c(=O)n(C)c(=O)n(C)c3c3nnc4ccccc4n23)c1	-0.2
O=S(=O)(Nc1nc(CN2CCOCC2)nc2sc3c(c12)CCCC3)c1cc(F)ccc1F	-6.3
CCc1noc2c1/C(=N\O)CC(c1ccccc1)C2 (stereo not given)	-11.9
CC(C)N(O)C(=O)NC(C)(C)C	0.3
O=C(Nc1nc2ccccc2n1Cc1ccccc1)c1ccco1	-86.3
COc1ccc(-n2nnnc2Sc2ccc(S(=O)(=O)N3CCOCC3)cn2)cc1	86.2*
C=C(C)c1cccc(C(C)(C)NC(=O)N2CCN(CC(N)=O)CC2)c1	-11.4
CCC(=O)Nc1ccc(NC(=O)CSc2nnnn2C(C)C)cc1	-7.0
CCCC(=O)Nc1cccc(NC(=O)CN2CCN(c3ccccc3OC)CC2)c1	-2.9
CCCc1nnc(NC(=O)c2c(O)c3cccc4c3n(c2=O)CC4)s1	4.7
O=C(CCn1c(=O)oc2ccccc21)Nc1nccs1	-12.6
CCOC(=O)Nc1sc2c(c1C(=O)OCC)CCC2	-20.4
C=CCn1c(SCc2cc(=O)n3ccsc3n2)nnc1C1CCCCC1	66.8*	HIV RNase H inh-2=-0.6
COc1ccccc1-c1c(C#N)c(SCC(=O)N2CCCC2)nc(C)c1C(N)=O	65.1*	HIV RNase H inh-2=-1.7
Cc1c(Cl)cccc1NC(=O)NC1CCCCC1	20.2
COc1cc(N=c2ssnc2Cl)cc(OC)c1OC	90.6*	HIV RNase H inh-2=76.1*
CCC(Oc1ccccc1)C(=O)Nc1ccccn1 (stereo not given)	-2.9
CCOC(=O)c1c(-c2ccccc2)oc2ccc(O)c(CN3CCOCC3)c12	-20.2
CCOC(=O)N1CCN(C(=O)CSc2cc(C)nc3c(-c4ccccc4OC)c(C)nn23)CC1	-1.4
Cc1ccc2cc(CN(C)C(=O)C3CCCO3)c(=O)[nH]c2c1 (stereo not given)	-0.9
Cc1ccc(C)c(NC(=O)CSc2nc3c(c(=O)n2C)SC(C)C3)c1 (stereo not given)	-19.0
CC(Cc1ccc(O)c(O)c1)C(C)Cc1ccc(O)c(O)c1 (stereo not given)	99.3*	HIV RNase H inh-2=58.7*
CC(C)Cn1c(N)c(C(=O)COC(=O)c2cc(-c3ccco3)nc3ccccc23)c(=O)n(C)c1=O	86.4*	HIV RNase H inh-2=?
SMILES	HIV RNase H inh-1	others
COc1ccc(C(c2nnnn2C2CCCC2)N2CCc3ccccc3C2)cc1OC (stereo not given)	-4.5
COc1ccc(OC)c(C2C(C(=O)O)c3ccccc3C(=O)N2C)c1 (stereo not given)	65.2*	HIV RNase H inh-2=40.5
C/C(=N\O)C(=O)NCCN1CCCCC1	-0.8
CCc1nn(C(C)C(=O)NC(C)CCc2ccco2)c(=O)c2cc3occc3n12 (stereo not given)	-5.1
COC(=O)Cn1c(CCS(=O)(=O)c2ccc(C)cc2)nc2ccccc21	-6.3
O=C(CSc1nc2c([nH]c3ccccc32)c(=O)n1-c1ccccc1)N1CCOCC1	4.1
CCCn1c(=O)c2ccccc2n2c(SCc3cc(=O)n4ccsc4n3)nnc12	-16.1
S=C(Nc1ccccn1)c1ccccn1	73.3*	HIV RNase H inh-2=68.4*
CN(C)S(=O)(=O)c1cccc(CSc2cccc[n+]2[O-])c1	-2.2
Cc1cc(C)cc(OCC(=O)Nc2cccc(-c3nc4ncccc4o3)c2)c1	-8.0
COc1cc(-c2nnc3sc(Cc4ccc(Cl)cc4)nn23)cc(OC)c1OC	56.4*	HIV RNase H inh-2=91.6*
CCN(C(=O)CN1CCN(c2ccc(OC)cc2)CC1)c1c(N)n(Cc2ccccc2)c(=O)[nH]c1=O	3.3
O=C(O)C1C2C=CC(O2)C1C(=O)Nc1ccc(S(=O)(=O)N2CCc3ccccc32)cc1 (stereo not given)	-14.1
N#Cc1nc(-c2ccc(OCc3ccccc3)cc2)oc1NCCCn1ccnc1	-13.1
CNC(=O)c1nnn(Cc2ccccc2)c1NC(=O)C(F)(F)F	1.0
Cc1csc(NC(=O)c2c(O)c3c(n(CC(C)C)c2=O)CCCC3)n1	63.7*	HIV RNase H inh-2=?
CCN1C(=O)/C(=C2/Sc3ccc(OC)cc3N2C)SC1=Nc1ccc(C(C)=O)cc1	6.2
O=C(/C=N/O)NCCCn1ccnc1	-6.3
Cc1ccc(Cl)cc1N1CCN(C(=O)c2cc3c(=O)n(C)c4ccccc4c3n2C)CC1	18.7
COCCn1c(SCC(=O)NCc2ccc3c(c2)OCO3)nnc1-c1c[nH]c2ccccc12	-4.6
CC1(c2ccco2)NC(=O)NC1=O (stereo not given)	-8.4
Cc1cc(C)n(C(=O)c2cc3ccccc3c(=O)o2)n1	-13.5
CC(C)c1nnc(NC(=O)c2c(O)c3cccc4c3n(c2=O)CCC4)s1	77.2*	HIV RNase H inh-2=73.0*
O=c1c2cc(N3CCOCC3)ccc2[nH]c(=S)n1CCN1CCCC1	5.4
CCOc1ccc(NC(=O)C2CSC(c3ccncc3)=N2)cc1 (stereo not given)	1.6
SMILES	HIV RNase H inh-1	others
COc1cccc(NC2=NC3(CCCCC3)N=C(N)N2)c1	-4.4
CCOC(=O)C(C(=O)Nc1nccs1)C1CCCCC1 (stereo not given)	-4.5
O=C(CSc1c2c(nc3ccc(Cl)cc13)CCCC2)N1CCN(C(=O)c2ccco2)CC1	-14.5
CCCCCCn1c(SCC(=O)Nc2cc(C)on2)nc2ccccc2c1=O	47.2
COC(=O)c1ccc2c(c1)N(Cc1nc(-c3cccc(Cl)c3)oc1C)C(=O)C1CCCN21 (stereo not given)	20.3
COc1ccccc1/C=c1\sc2nc(-c3cccs3)nn2c1=O	8.9
CN=C(c1ccco1)n1c(=S)nc(-c2ccco2)n(C)c1=S	55.5*	HIV RNase H inh-2=?
Cc1cccc(NC(=O)C2CCN(S(=O)(=O)c3cccc4cccnc34)CC2)n1	-33.8
CCCCNC(=O)c1sc(=S)n2c1[nH]c(=O)c1ccccc12	11.4
Oc1c(/C=N/c2ncn[nH]2)ccc2ccccc12	-3.6
O=C(c1ccccc1NS(=O)(=O)c1ccc(Br)s1)N1CCOCC1	1.4
CSc1nc(NCCOCCO)c2sc3nc(-c4ccco4)c4c(c3c2n1)CCC4	70.0*	HIV RNase H inh-2=42.1
CCOC(=O)c1c(C)c(-c2ccccc2)n(CC(=O)N2CCCC2)c1C	2.7
O=C(CSc1ccccc1)Nc1cccnc1	-0.4
Cc1ccc(SCc2[nH]nc3c2C(c2ccc(C)o2)C(C#N)=C(N)O3)cc1 (stereo not given)	-7.1
Fc1ccc(CSc2nncn2NCc2ccc3c(c2)OCO3)cc1	-4.7
CC1CCN(S(=O)(=O)c2ccc(NC(=O)CN3CCN(C)CC3)cc2)CC1	0.1
Cn1c(=O)c2c(SCc3ccccn3)nc(-c3ccccc3)nc2n(C)c1=O	-10.3
O=C(c1ccco1)N1CCN(Cc2ccc(Cl)cc2)CC1	-10.3
O=C(Nc1ccccc1NC(=O)NC1CCCCC1)NC1CCCCC1	69.1*
CCOC(=O)c1cc(-c2ccc(C)cc2)n(CC(=O)NCc2ccco2)c1C	57.8*	HIV RNase H inh-2=30.8
Cc1ccc(-n2nnc3c(SCC(=O)N4CCN(c5ccccc5)CC4)ncnc32)cc1	2.5
Cc1cc(C)nc(SCC(=O)Nn2cnnc2)n1	-3.6
O=C(Nc1ccccc1C(=O)NCc1ccco1)NC1CCCCC1	-2.8
Cc1cc(NC(=O)Cc2cccs2)no1	73.5*	HIV RNase H inh-2=36.5
CCOC(=O)c1cc(-c2ccc(C)cc2)n(CCC(=O)NCCN(C)C)c1C	2.6
COc1ccc(CCNC(=O)C2CCC(CNc3c(N4CCCC4)c(=O)c3=O)CC2)cc1OC (stereo not given)	-13.3
CCOC(=O)c1nnn(-c2nonc2N)c1COc1ccccc1	-42.5
CCCCOC(=O)C1=C(C)Nc2ncnn2C1c1cc(OC)ccc1OC (stereo not given)	-0.4
O=C(O)CC(c1ccc(Cl)cc1)N1C(=O)CCC1=O (stereo not given)	-7.5
